Assay results: the supplement of paper PMC10849652
About 7,900 targets were measured; listed, in parts, are those with a hit and a random draw of the rest. About 0.6% of all pairs of compound and target were hits. A number with no mark means an inactive call.

Tests used:
Assay in all cases: log2 fold change, soluble protein after heating vs DMSO (PISA); higher = thermal stabilisation; K562 cells, 10 uM, 30 min; active = over 0.2 and 3.5 SD of the protein, either way, in both replicates (recomputed)
YAE1 = YAE1 (UniProt Q9NRH1)
Chain of YAE1 (Q9NRH1 whole entry, looked up): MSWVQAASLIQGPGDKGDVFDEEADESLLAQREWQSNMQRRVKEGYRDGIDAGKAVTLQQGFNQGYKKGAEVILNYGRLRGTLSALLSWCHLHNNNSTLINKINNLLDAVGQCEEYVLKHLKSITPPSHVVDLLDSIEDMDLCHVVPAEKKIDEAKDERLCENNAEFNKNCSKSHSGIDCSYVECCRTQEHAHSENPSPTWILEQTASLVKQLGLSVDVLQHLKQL
Summary of the method: (§1)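 Thermal stability values are relative to control samples and come from duplicates. They are expressed as log2 fold changes. For measurement, K562 cells (2×10^6 cells/mL) received 10 μM compound for 30 min, and aliquots were heated for 3 min over 48°C-58°C, pooled, and extracted at 4°C in PBS with 0.5% NP-40. Soluble protein, the supernatant after 21,000xg for 90 min, was quantified by TMTpro 16plex LC-MS/MS with equalised channel sums.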

YBX1 = YBX1 (UniProt P67809)
Chain of YBX1 (P67809 whole entry, looked up): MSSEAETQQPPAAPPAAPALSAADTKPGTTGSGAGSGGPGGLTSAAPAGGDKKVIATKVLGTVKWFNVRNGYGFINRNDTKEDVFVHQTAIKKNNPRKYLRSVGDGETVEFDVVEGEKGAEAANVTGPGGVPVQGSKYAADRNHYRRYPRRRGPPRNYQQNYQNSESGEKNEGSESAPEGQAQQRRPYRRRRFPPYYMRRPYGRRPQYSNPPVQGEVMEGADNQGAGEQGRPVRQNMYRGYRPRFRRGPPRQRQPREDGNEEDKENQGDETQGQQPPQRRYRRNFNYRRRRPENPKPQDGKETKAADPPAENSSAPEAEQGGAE
Summary of the method: as §1

YIPF4 = YIPF4 (UniProt Q9BSR8)
Chain of YIPF4 (Q9BSR8 whole entry, looked up): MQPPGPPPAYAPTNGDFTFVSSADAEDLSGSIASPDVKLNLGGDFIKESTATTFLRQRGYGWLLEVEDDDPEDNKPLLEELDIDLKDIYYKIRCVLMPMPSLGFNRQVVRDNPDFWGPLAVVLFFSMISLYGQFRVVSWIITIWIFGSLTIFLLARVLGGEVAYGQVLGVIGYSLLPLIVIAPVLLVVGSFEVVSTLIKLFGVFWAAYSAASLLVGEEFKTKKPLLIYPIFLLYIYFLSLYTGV
Summary of the method: as §1

YIPF5 isoform 3 = YIPF5 isoform 3 (UniProt Q969M3)
Chain of YIPF5 isoform 3 (Q969M3 whole entry, looked up, canonical isoform): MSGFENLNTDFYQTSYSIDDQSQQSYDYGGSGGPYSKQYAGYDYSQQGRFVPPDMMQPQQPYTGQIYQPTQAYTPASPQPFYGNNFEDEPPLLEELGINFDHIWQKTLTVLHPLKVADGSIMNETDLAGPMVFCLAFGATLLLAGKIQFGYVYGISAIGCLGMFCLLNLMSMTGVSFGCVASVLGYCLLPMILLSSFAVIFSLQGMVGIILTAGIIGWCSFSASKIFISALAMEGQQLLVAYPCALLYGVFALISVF
Summary of the method: as §1

YIPF6 = YIPF6 (UniProt Q96EC8)
Chain of YIPF6 (Q96EC8 whole entry, looked up): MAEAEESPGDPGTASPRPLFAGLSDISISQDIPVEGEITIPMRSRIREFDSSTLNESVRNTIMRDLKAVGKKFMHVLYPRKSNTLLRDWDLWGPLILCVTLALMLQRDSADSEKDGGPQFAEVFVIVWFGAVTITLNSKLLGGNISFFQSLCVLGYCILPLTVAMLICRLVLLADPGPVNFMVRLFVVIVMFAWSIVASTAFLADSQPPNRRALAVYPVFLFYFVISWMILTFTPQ
Summary of the method: as §1

YLPM1 = YLPM1 (UniProt P49750)
Summary of the method: as §1

YOD1 = YOD1 (UniProt Q5VVQ6)
Chain of YOD1 (Q5VVQ6 whole entry, looked up): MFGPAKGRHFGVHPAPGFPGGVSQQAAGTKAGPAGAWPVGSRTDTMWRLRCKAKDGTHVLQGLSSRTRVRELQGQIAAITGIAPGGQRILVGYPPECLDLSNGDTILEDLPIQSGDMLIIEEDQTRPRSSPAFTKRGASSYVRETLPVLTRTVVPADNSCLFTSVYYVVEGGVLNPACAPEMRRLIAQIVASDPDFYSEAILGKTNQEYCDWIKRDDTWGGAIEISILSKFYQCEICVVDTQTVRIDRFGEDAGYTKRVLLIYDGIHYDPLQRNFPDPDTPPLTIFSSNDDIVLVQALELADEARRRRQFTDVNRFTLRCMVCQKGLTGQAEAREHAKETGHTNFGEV
Summary of the method: as §1

YPEL5 = YPEL5 (UniProt P62699)
Summary of the method: as §1

YWHAB = YWHAB (UniProt P31946)
Chain of YWHAB (P31946 whole entry, looked up): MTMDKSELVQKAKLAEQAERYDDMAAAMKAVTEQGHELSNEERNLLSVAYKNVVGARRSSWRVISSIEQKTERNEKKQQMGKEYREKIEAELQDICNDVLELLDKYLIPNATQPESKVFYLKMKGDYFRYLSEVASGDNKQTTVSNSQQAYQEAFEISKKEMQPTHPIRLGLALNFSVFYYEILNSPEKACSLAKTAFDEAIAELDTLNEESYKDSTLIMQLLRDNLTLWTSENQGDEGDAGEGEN
Summary of the method: as §1

YWHAQ = YWHAQ (UniProt P27348)
Chain of YWHAQ (P27348 whole entry, looked up): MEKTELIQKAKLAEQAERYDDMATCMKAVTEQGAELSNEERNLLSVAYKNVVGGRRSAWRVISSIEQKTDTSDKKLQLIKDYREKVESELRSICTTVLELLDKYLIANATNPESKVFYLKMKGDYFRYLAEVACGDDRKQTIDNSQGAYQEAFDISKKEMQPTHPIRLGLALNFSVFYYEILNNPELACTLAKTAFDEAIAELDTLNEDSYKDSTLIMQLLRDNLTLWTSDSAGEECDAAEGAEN
Summary of the method: as §1

YWHAZ [1] = target: YWHAZ (UniProt P63104)
Chain of YWHAZ (UniProt P63104) (P63104 whole entry, looked up): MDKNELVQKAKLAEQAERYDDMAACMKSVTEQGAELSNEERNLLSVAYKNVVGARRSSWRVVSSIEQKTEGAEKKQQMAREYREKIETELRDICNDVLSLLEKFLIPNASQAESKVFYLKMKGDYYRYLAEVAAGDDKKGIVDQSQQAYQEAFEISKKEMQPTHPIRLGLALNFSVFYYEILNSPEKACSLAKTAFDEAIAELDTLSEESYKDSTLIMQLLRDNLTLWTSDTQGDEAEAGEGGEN
Summary of the method: as §1

YY1 = YY1 (UniProt P25490)
Chain of YY1 (P25490 whole entry, looked up): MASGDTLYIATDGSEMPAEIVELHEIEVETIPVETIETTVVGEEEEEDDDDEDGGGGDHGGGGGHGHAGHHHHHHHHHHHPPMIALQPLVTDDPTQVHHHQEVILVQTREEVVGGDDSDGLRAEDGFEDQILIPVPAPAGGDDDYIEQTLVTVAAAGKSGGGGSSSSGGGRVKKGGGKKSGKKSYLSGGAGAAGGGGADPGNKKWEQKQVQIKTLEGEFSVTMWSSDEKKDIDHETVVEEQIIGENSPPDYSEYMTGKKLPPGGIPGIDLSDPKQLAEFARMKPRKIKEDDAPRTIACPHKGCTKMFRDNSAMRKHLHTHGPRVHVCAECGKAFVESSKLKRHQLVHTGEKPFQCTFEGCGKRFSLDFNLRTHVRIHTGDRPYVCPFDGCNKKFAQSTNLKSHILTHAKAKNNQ
Summary of the method: as §1

ZADH2 = ZADH2 (UniProt Q8N4Q0)
Chain of ZADH2 (Q8N4Q0 whole entry, looked up): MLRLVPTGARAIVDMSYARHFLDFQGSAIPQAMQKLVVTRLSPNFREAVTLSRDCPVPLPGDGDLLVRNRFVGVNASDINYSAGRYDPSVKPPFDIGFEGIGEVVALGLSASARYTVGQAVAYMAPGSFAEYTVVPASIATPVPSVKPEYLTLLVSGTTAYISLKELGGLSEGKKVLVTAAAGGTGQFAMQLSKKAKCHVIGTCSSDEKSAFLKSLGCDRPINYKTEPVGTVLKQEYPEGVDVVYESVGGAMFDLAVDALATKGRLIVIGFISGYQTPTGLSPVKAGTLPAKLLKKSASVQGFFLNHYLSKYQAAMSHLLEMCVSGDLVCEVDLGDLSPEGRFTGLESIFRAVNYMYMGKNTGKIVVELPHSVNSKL
Summary of the method: as §1

ZBTB17 isoform 2 = ZBTB17 isoform 2 (UniProt Q13105)
Chain of ZBTB17 isoform 2 (Q13105 whole entry, looked up, canonical isoform): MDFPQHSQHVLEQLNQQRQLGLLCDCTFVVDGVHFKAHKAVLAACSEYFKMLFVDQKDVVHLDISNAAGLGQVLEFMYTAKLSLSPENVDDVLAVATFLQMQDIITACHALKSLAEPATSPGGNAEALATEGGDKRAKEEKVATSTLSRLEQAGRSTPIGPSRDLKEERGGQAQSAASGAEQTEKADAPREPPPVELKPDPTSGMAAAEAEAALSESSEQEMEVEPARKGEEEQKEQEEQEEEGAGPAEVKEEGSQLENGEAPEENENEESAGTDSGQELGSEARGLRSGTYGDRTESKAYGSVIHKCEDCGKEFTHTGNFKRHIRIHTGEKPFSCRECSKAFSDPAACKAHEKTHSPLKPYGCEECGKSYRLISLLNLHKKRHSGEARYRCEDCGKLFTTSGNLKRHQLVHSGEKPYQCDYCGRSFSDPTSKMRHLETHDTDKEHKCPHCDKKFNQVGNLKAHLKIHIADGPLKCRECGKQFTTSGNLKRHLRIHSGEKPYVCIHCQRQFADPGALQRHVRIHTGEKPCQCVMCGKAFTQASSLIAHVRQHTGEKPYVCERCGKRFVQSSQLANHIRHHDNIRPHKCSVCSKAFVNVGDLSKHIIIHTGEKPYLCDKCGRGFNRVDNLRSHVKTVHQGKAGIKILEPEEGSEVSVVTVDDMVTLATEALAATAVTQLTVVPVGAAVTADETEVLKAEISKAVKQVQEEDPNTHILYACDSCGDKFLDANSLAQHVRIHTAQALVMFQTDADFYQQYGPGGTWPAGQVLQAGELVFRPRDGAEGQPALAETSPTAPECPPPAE
Summary of the method: as §1

ZBTB21 = ZBTB21 (UniProt Q9ULJ3)
Summary of the method: as §1

ZBTB43 = ZBTB43 (UniProt O43298)
Summary of the method: as §1

ZC3H18 = ZC3H18 (UniProt Q86VM9)
Chain of ZC3H18 (Q86VM9 whole entry, looked up): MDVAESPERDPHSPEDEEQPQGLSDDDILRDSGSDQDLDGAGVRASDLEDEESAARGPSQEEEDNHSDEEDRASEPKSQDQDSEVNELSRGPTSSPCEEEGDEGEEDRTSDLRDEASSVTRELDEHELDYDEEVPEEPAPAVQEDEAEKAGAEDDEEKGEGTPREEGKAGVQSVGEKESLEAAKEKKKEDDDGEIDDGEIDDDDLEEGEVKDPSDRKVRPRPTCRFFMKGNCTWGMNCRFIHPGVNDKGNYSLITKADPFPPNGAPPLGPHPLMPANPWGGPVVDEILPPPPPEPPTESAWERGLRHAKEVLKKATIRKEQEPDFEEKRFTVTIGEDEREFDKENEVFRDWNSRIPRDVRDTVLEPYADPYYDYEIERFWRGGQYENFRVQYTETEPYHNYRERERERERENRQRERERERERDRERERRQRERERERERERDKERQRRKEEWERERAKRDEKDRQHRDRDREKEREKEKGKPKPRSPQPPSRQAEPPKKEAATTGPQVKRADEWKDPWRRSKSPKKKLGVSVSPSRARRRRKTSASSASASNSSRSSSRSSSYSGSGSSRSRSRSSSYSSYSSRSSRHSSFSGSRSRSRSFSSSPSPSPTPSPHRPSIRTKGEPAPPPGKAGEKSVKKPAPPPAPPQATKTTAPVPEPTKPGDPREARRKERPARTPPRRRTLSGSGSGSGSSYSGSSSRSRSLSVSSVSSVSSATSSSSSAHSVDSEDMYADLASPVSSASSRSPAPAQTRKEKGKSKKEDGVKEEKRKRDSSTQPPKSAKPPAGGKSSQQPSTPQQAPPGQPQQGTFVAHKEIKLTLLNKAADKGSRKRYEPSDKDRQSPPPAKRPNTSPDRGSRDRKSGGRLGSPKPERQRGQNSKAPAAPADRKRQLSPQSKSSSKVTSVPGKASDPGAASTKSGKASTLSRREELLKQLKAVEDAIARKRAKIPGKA
Summary of the method: as §1

YES1 = YES1 (UniProt P07947)
Summary of the method: as §1

YWHAZ [2] = target: YWHAZ (UniProt E7ESK7)
Summary of the method: as §1

SMILES	log2 fold change (YAE1)	log2 fold change (YBX1)	log2 fold change (YIPF4)	log2 fold change (YIPF5 isoform 3)	log2 fold change (YIPF6)	log2 fold change (YLPM1)	log2 fold change (YOD1)	log2 fold change (YPEL5)	log2 fold change (YWHAB)	log2 fold change (YWHAQ)	log2 fold change (YWHAZ [1])	log2 fold change (YY1)	log2 fold change (ZADH2)	log2 fold change (ZBTB17 isoform 2)	log2 fold change (ZBTB21)	log2 fold change (ZBTB43)	log2 fold change (ZC3H18)	log2 fold change (YES1)	log2 fold change (YWHAZ [2])
CON(C)C(=O)N1N=C(c2cc(F)ccc2F)S[C@@]1(CCCN)c1ccccc1 [filanesib]	0.133	0.202	0.077	0.017	-0.08	0.083	-0.067	0.413	-0.044	-0.086	-0.027	-0.006	0.065	-0.026	0.075	-0.024	0.217	–	–
CCn1cc(-c2ccnc3[nH]c(-c4cccc(CN(C)C)c4)cc23)c(-c2ccc(NC(=O)N(C)C)cc2)n1	-0.015	0.249	0.037	0.06	0.103	-0.012	-0.101	-0.072	0.014	0.143	-0.042	0.002	0.13	–	-0.073	0.028	0.068	-0.241	–
Cc1nc(Nc2n[nH]c3c2CN(C(=O)N[C@H](CN(C)C)c2ccccc2)C3(C)C)c2sccc2n1	0.104	0.149	0.004	0.016	-0.042	-0.075	-0.089	-0.118	-0.002	-0.033	-0.015	-0.304 (active)	-0.127	–	-0.093	0.043	-0.145	-0.746 (active)	–
NCC(=O)Nc1ccc(-n2nc(C(F)(F)F)cc2-c2ccc3c(ccc4ccccc43)c2)cc1	-0.011	0.055	-0.004	0.021	0.071	-0.069	-0.015	0.129	-0.007	0.457	0.084	-0.009	0.017	–	-0.042	0	-0.012	0.001	–
Nc1ccccc1NC(=O)c1ccc(CNC(=O)OCc2cccnc2)cc1 [entinostat]	0.011	-0.073	-0.04	-0.05	0.228	-0.064	-0.143	-0.187	-0.042	0.116	0.032	0.053	-0.04	-0.14	-0.074	-0.091	0.021	–	–
COc1cc2ncnc(Nc3ccc(F)c(Cl)c3)c2cc1OCCCN1CCOCC1 [gefitinib]	-0.016	-0.096	0.038	0.024	0.005	0.002	0.006	-0.239	-0.001	0.007	0.005	-0.076	-0.029	–	-0.125	0.025	-0.033	-0.045	–
Cc1ncc(-c2ccnc(Nc3ccc(S(C)(=O)=O)cc3)n2)n1C(C)C	0.042	0.013	-0.005	-0.03	-0.023	-0.011	-0.018	0.036	0	-0.026	-0.003	-0.207	0.066	–	0.061	0.16	-0.162	-0.051	–
CCn1c(C(=O)N(C2CC2)C2CC2)cc2c3c(ncn3C)c(Nc3cc(C)n(C)n3)nc21	-0.018	-0.016	0	-0.01	0.022	-0.077	-0.014	0.027	0.027	0.039	0.017	0.044	0.154	0.005	-0.038	-0.033	0.018	-0.243	–
CN1CCN(c2nc(C3=C(c4c[nH]c5ccccc45)C(=O)NC3=O)c3ccccc3n2)CC1 [sotrastaurin]	0.074	0.016	0.113	0.034	-0.648 (active)	0.021	0.034	-0.102	0.031	-0.043	-0.01	-0.092	-0.015	0.03	0.022	0.027	-0.11	–	–
CC1=C(C(=O)Nc2cc3cn[nH]c3cc2F)C(c2ccc(C(F)(F)F)cc2)CC(=O)N1 (configuration not stated)	-0.001	0.044	-0.019	-0.007	0.055	-0.01	0.023	0.058	0.001	0.107	0.058	0.059	-0.014	–	0.033	-0.04	0.022	-0.012	–
Cc1cccc(CC(=O)N2CCc3c2ccc(-c2cn(C)c4ncnc(N)c24)c3F)n1	0.008	-0.024	-0.042	0.06	-0.006	-0.05	0.041	0.198	-0.058	0.694 (active)	0.029	0.003	-0.041	–	0.016	-0.025	-0.063	0.007	–
O=C(Nc1cccc(Nc2ncc(Br)c(NCCc3cnc[nH]3)n2)c1)N1CCCC1	-0.084	0.103	-0.033	0.033	-0.013	-0.083	-0.012	–	0.006	-0.089	0.011	-0.065	0.001	-0.014	0.107	-0.052	-0.126	-0.139	-0.031
Cc1ccc2c(=O)c3ccccc3n(CCCN)c2c1C	0.022	-0.637 (active)	0.215	-0.006	0.145	0.023	0.063	–	-0.072	-0.055	-0.009	-0.433 (active)	0.038	1.05 (active)	-0.183	-1.06 (active)	-0.612 (active)	0.043	0.029
CN1CCc2c(c3ccccc3n2Cc2ccc(C(=O)NO)cc2)C1 [Tubastatin A]	-0.018	0.022	-0.028	-0.103	-0.01	0.039	0.072	–	-0.014	-0.026	-0.004	-0.011	-0.007	0.049	-0.132	-0.018	0.129	0.094	0.102
